Bioassay records deposited in PubChem BioAssay by The Scripps Research Institute Molecular Screening Center.
CHO-K1 Ca antag = counter-screen for M1 antagonists: effect in parental CHO-K1 cells. hit rate 0.6% among 360,000. ATP-induced calcium, Fluo-8 fluorescence. inhibition, % at 3 µM;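 active = inhibition above a per-plate cutoff, the plate's mean sample inhibition plus 3 SD, cut at about 24% in these data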
M1 PAM parental = counter-screen for M1 PAMs: effect in parental CHO-K1 cells; hit rate 0.02% among 360,000; activation, % at 3 µM; ATP EC20, Fluo-8 calcium fluorescence; 0% at ATP EC20, 100% at ATP max;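 active = activation above the run cutoff, the mean activation of all test compounds plus 3 SD, cut at about 40% in these data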;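 also: peak over basal fluorescence ratio in a 140 s read after ATP addition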
CHRM1 agonist = activates human CHRM1 receptor. P11229. CHO-K1 hM1, Fluo-8 calcium fluorescence, agonist mode; 0% DMSO, 100% acetylcholine EC100. activation, % at 3 µM. hit rate 0.33% among 360,000. AID 588814;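 active = activation above the run's mean compound activation plus 3 SD, cut at about 16% in these data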;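 also: peak over basal fluorescence ratio within a 140 s kinetic read after compound addition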
Target sequence (P11229 whole entry, looked up): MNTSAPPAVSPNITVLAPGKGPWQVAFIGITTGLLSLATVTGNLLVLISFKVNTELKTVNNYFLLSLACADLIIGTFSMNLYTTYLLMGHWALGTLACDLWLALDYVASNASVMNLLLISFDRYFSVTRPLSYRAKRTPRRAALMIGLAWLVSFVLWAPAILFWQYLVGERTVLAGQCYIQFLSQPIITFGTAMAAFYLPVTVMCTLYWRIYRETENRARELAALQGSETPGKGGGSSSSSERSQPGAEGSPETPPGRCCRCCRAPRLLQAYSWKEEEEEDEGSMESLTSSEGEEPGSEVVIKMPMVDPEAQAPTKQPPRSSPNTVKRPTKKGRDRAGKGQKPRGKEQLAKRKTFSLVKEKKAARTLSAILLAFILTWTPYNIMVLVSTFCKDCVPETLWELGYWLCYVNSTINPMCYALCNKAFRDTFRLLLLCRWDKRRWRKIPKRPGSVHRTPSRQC
M1 ag parental = counter-screen for M1 agonists: effect in parental CHO-K1 cells | Fluo-8 calcium fluorescence; scaled to maximal ATP response, vehicle zero | activation, % at 3 µM | hit rate 0.48% among 360,000; in the data active = activation above about 15%;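 also: untransfected CHO-K1 host cells lacking M1 receptor as counterscreen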
M1 PAM = positive allosteric modulators of human M1 muscarinic receptor. CHO-K1 hM1, Fluo-8 calcium fluorescence, ACh EC20; 0% = ACh EC20, 100% = maximal ACh. activation, % at 3 µM. hit rate 0.088% among 360,000. AID 588819; in the data active = activation above about 19%, passing the limit was not always enough
M1 antag = human CHRM1 antagonism; hit rate 1.3% among 360,000; P11229; CHO-K1 hM1, Fluo-8 calcium fluorescence, ACh EC80 antagonist; inhibition, % at 3 µM;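 active = percent inhibition above its own plate's cutoff, namely the mean of that plate's compound wells plus 3 SD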;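 also: peak over basal fluorescence ratio during 140 s after agonist addition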
Hits are given with their value. Compounds with a hit are over-represented: about 2.3% of the library has one in this group of screens.

How did Oc1ccc2ccccc2c1C=Nc1ccccc1Br do in these assays?
CHO-K1 Ca antag: inactive; M1 PAM parental: inactive; CHRM1 agonist: inactive; M1 ag parental: inactive; M1 PAM: inactive; M1 antag: inactive

How did COCC(=O)N[C@@H]1c2cc(OC)c(OC)cc2C[C@H]1OCc1ccccc1 do in these assays?
CHO-K1 Ca antag: inactive; M1 PAM parental: inactive; CHRM1 agonist: inactive; M1 ag parental: inactive; M1 PAM: inactive; M1 antag: inactive

Results for COc1ccc(/C=C2/Sc3ccc(C(=O)N4CCOCC4)cc3NC2=O)cc1OC ?
CHO-K1 Ca antag: inactive; M1 PAM parental: inactive; CHRM1 agonist: inactive; M1 ag parental: inactive; M1 PAM: inactive; M1 antag: inactive

Results for CCOc1ccc(S(=O)(=O)Nc2cnc3ccccc3c2)cc1 ?
CHO-K1 Ca antag: 25; M1 PAM parental: inactive; CHRM1 agonist: inactive; M1 ag parental: inactive; M1 PAM: inactive; M1 antag: inactive

Results for CCOC(=O)C1(C)CCN1C(=O)c1ccc(OC)c(F)c1 (stereo not given) ?
CHO-K1 Ca antag: inactive; M1 PAM parental: inactive; CHRM1 agonist: inactive; M1 ag parental: inactive; M1 PAM: inactive; M1 antag: inactive

How did Cc1ccc(-c2cccc(CN3CCN(C4CCN(C(C)C)CC4)C(CCO)C3)c2)o1 (stereo not given) do in these assays?
CHO-K1 Ca antag: inactive; M1 PAM parental: inactive; CHRM1 agonist: inactive; M1 ag parental: inactive; M1 PAM: inactive; M1 antag: 31

How did COc1ccc(C(=O)CSc2nnc(Cn3cnc4ccccc43)o2)cc1 do in these assays?
CHO-K1 Ca antag: inactive; M1 PAM parental: inactive; CHRM1 agonist: inactive; M1 ag parental: inactive; M1 PAM: inactive; M1 antag: 32

What do the screens show for `CCN(CC)S(=O)(=O)c1cccc(C(=O)N/N=C/c2ccccc2OCC(=O)O)c1`?
CHO-K1 Ca antag: inactive; M1 PAM parental: inactive; CHRM1 agonist: inactive; M1 ag parental: inactive; M1 PAM: inactive; M1 antag: inactive

How did Cc1cccc(Nc2ncnc3c2cnn3C)c1 do in these assays?
CHO-K1 Ca antag: 29; M1 PAM parental: inactive; CHRM1 agonist: inactive; M1 ag parental: inactive; M1 PAM: inactive; M1 antag: inactive

What do the screens show for `FC(F)(F)c1cnc(N2CCN(C(=S)NCc3ccccc3)CC2)c(Cl)c1`?
CHO-K1 Ca antag: inactive; M1 PAM parental: inactive; CHRM1 agonist: inactive; M1 ag parental: inactive; M1 PAM: inactive; M1 antag: inactive

What do the screens show for `O=C1Nc2cc(C(=O)NCCCN3CCCC3)ccc2S/C1=C/c1ccccc1F`?
CHO-K1 Ca antag: inactive; M1 PAM parental: inactive; CHRM1 agonist: inactive; M1 ag parental: inactive; M1 PAM: inactive; M1 antag: inactive

What do the screens show for `O=C(CNc1cccc(F)c1)N1CCc2ccccc2C1`?
CHO-K1 Ca antag: inactive; M1 PAM parental: inactive; CHRM1 agonist: inactive; M1 ag parental: inactive; M1 PAM: inactive; M1 antag: inactive

Results for COc1ccc(NC2=CC(c3cccc(OC)c3)N(c3ccc(OC)cc3)C2=O)cc1 (stereo not given) ?
CHO-K1 Ca antag: 37; M1 PAM parental: inactive; CHRM1 agonist: inactive; M1 ag parental: inactive; M1 PAM: inactive; M1 antag: 47

What do the screens show for `O=S(=O)(NCCCCNS(=O)(=O)c1c(F)cccc1F)c1ccc2c(c1)OCCO2`?
CHO-K1 Ca antag: inactive; M1 PAM parental: inactive; CHRM1 agonist: inactive; M1 ag parental: inactive; M1 PAM: inactive; M1 antag: inactive

Results for O=[N+]([O-])c1cccc(-c2cc3cccc[n+]3cc2-c2cccc([N+](=O)[O-])c2)c1 ?
CHO-K1 Ca antag: inactive; M1 PAM parental: inactive; CHRM1 agonist: inactive; M1 ag parental: inactive; M1 PAM: inactive; M1 antag: inactive

What do the screens show for `CCCCCCn1nc(C(=O)N(CCOC)c2c(N)n(CCCC)c(=O)[nH]c2=O)c2ccccc2c1=O`?
CHO-K1 Ca antag: inactive; M1 PAM parental: inactive; CHRM1 agonist: inactive; M1 ag parental: inactive; M1 PAM: inactive; M1 antag: inactive

How did CCOC(=O)C1CCCN(C(c2ccccn2)c2c(C)[nH]c3ccccc23)C1 (stereo not given) do in these assays?
CHO-K1 Ca antag: inactive; M1 PAM parental: inactive; CHRM1 agonist: 28; M1 ag parental: inactive; M1 PAM: inactive; M1 antag: inactive

How did COc1ccc(-n2nnnc2C(c2cccs2)N2CCN(C/C=C/c3ccccc3)CC2)cc1 (stereo not given) do in these assays?
CHO-K1 Ca antag: inactive; M1 PAM parental: inactive; CHRM1 agonist: inactive; M1 ag parental: inactive; M1 PAM: inactive; M1 antag: 55

What do the screens show for `O=C(Cc1ccccc1F)c1ccc(O)cc1O`?
CHO-K1 Ca antag: inactive; M1 PAM parental: inactive; CHRM1 agonist: inactive; M1 ag parental: 19; M1 PAM: inactive; M1 antag: inactive

How did COC(=O)c1ccc(CN2CCN(Cc3ccccc3)C(CCO)C2)cc1 (stereo not given) do in these assays?
CHO-K1 Ca antag: inactive; M1 PAM parental: inactive; CHRM1 agonist: inactive; M1 ag parental: inactive; M1 PAM: inactive; M1 antag: inactive

What do the screens show for `Cc1sc2ncnc(NCc3ccccc3)c2c1C`?
CHO-K1 Ca antag: inactive; M1 PAM parental: inactive; CHRM1 agonist: inactive; M1 ag parental: inactive; M1 PAM: inactive; M1 antag: inactive

Results for CCCN(CCO)C1CCN(CCc2ccccc2)CC1 ?
CHO-K1 Ca antag: inactive; M1 PAM parental: inactive; CHRM1 agonist: inactive; M1 ag parental: inactive; M1 PAM: inactive; M1 antag: inactive

What do the screens show for `COc1cc(C(=O)NC(=S)NNC(=O)c2ccc3c(c2)OCO3)cc(OC)c1OC`?
CHO-K1 Ca antag: inactive; M1 PAM parental: inactive; CHRM1 agonist: 16.9; M1 ag parental: inactive; M1 PAM: inactive; M1 antag: inactive

What do the screens show for `CC(C)NS(=O)(=O)c1ccc(NC(=O)C(C)Oc2ccc(C(=O)c3ccccc3)cc2)cc1` (stereo not given)?
CHO-K1 Ca antag: 51.0; M1 PAM parental: inactive; CHRM1 agonist: 57.2; M1 ag parental: 44.3; M1 PAM: inactive; M1 antag: 66.5

What do the screens show for `COc1ccccc1C(CNC(=O)COc1ccccc1C)N1CCCC1` (stereo not given)?
CHO-K1 Ca antag: inactive; M1 PAM parental: inactive; CHRM1 agonist: inactive; M1 ag parental: inactive; M1 PAM: inactive; M1 antag: 59

Results for Cc1cccc(NC(=O)COC(=O)CN2C(=O)c3ccccc3C2=O)c1C ?
CHO-K1 Ca antag: inactive; M1 PAM parental: inactive; CHRM1 agonist: inactive; M1 ag parental: inactive; M1 PAM: inactive; M1 antag: inactive
